Reference: PubChem BioAssay AID720555 (National Center for Advancing Translational Sciences (NCATS), 2013)
Inconclusive results are not listed. The source made the active and inactive calls. Calls follow the shape of the dose curve; as a rule, active = well fitted inhibition curve with a large enough effect; inconclusive = small, poorly fitted or top-dose-only effect; inactive = no such curve, though single readings can be large or run the other way.

Each molecule was assayed against RecQ-like DNA helicase BLM (Homo sapiens) (UniProt P54132) (assay: qHTS for Inhibitors of Bloom's syndrome helicase (BLM): Helicase DNA unwinding fluorescent orthogonal confirmatory assay for SAR). Conditions: fluorescence, orthogonal confirmation; series mostly up to 55.6 µM.
Method in brief: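 Gel-based orthogonal unwinding test: native PAGE separated substrate from single-stranded product of a fluorescent DNA duplex processed by purified BLM (2mM ATP, 50mM NaCl, room temperature). Bands were quantified and normalised against no-enzyme and no-inhibitor wells.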

Sequence of RecQ-like DNA helicase BLM (Homo sapiens) (P54132 whole entry, looked up): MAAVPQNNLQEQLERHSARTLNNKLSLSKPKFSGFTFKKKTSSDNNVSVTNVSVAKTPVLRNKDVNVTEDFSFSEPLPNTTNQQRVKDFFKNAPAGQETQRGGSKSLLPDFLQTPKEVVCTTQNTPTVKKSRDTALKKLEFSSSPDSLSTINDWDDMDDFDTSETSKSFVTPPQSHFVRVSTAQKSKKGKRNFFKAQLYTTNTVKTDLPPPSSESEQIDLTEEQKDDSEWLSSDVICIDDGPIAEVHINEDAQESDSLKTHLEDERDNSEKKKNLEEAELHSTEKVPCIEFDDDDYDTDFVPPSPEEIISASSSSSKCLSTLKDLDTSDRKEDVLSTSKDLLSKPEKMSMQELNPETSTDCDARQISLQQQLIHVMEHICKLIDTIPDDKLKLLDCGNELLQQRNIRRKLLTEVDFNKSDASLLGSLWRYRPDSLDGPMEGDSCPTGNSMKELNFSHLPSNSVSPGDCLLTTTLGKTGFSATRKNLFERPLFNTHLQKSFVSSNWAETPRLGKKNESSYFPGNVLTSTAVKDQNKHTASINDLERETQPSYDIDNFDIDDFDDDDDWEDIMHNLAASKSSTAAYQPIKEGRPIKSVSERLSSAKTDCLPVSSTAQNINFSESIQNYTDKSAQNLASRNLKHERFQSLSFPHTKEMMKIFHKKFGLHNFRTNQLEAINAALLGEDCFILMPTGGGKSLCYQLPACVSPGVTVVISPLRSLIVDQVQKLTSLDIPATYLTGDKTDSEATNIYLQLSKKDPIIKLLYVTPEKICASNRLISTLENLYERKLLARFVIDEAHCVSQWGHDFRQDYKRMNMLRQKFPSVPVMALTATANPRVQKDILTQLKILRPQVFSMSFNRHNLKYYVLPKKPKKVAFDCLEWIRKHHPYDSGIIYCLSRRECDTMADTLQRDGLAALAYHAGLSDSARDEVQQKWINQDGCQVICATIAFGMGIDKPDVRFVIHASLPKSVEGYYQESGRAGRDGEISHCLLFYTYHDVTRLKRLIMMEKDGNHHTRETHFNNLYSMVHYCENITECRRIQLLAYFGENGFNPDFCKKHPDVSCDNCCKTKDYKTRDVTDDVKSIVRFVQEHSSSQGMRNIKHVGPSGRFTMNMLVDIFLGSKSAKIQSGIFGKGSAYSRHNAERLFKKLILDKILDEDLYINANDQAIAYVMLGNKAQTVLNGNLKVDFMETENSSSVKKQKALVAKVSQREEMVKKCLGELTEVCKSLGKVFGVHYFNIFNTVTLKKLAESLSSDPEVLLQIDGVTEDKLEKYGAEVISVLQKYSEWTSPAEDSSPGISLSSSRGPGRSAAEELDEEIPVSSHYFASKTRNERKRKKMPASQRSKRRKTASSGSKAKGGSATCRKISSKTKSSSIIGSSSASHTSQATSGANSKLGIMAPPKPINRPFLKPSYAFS

**Q.** Which Potency does the source give for `O=C(Nc1cccc(C(=O)O)c1)Nc1nnc(-c2ccncc2)s1` here?
**A.** inactive

**Q.** For `O=C(Nc1ccc(Br)c(Br)c1)Nc1nnc(-c2ccncc2)s1`, which Potency is on record?
**A.** 5.01 µM (active)

**Q.** `O=C(Nc1nnc(-c2ccncc2)s1)Nc1ccc(Cl)cc1F` was tested. Which Potency did it give?
**A.** 28.2 µM (active)

**Q.** For `Cc1ccc(-c2nnc(NC(=O)Nc3ccc4ccccc4c3)s2)cc1`, which Potency is on record?
**A.** inactive

**Q.** For `O=C(Nc1ccc2ccccc2c1)Nc1cccc(-c2ccncc2)n1`, which Potency is on record?
**A.** 8.91 µM (active)

**Q.** For `O=S(=O)(Cc1ccc(Cl)c(Cl)c1)Nc1nnc(-c2ccncc2)s1`, which Potency is on record?
**A.** inactive

**Q.** `O=c1c(Nc2ccc(Cl)c(Cl)c2)c(Nc2nnc(-c3ccncc3)s2)c1=O` was tested. Which Potency did it give?
**A.** 14.1 µM (active)

**Q.** For `CC(C)(C)c1ccc(-c2nnc(NC(=O)Nc3ccc4ccccc4c3)s2)cc1`, which Potency is on record?
**A.** inactive

**Q.** How did the Potency turn out when `O=C(NCc1ccccc1)Nc1nnc(-c2ccncc2)s1` was run?
**A.** inactive

**Q.** How did the Potency turn out when `O=C(Nc1ccc(Cl)c(Cl)c1)Nc1cccc(-c2ccncc2)n1` was run?
**A.** 3.98 µM (active)

**Q.** `O=C(Nc1ccc2ccccc2c1)Nc1nnc(-c2ccncc2)s1` was tested. Which Potency did it give?
**A.** 10 µM (active)

**Q.** With `O=C(Nc1ccc(Cl)c(Cl)c1)Nc1nnc(-c2ccncc2)s1` as the molecule, how does the Potency read?
**A.** 1.58 µM (active)
